Holding throughout (test): NCI-60 one-dose screen, 48 h (100 = growth as untreated, 0 = no growth, -100 = all killed)
Conditions in all cases: 10 µM unless noted

Test [1] concerns SR leukemia.
For test [2], the system named is RPMI-8226 leukemia.
Test [3] concerns OVCAR-5 ovarian.
Test [4] has as its system OVCAR-4 ovarian.
Test [5] has as its system SK-OV-3 ovarian.
Test [6] deals with OVCAR-3 ovarian.
Test [7] deals with HS 578T breast.
Test [8] deals with NCI/ADR-RES ovarian.
The test system of test [9] is IGROV1 ovarian.
Test [10] concerns OVCAR-8 ovarian.

Each structure is given as a SMILES string. About 83,000 compounds went through this panel and 20% of them were active in at least one assay; those are over-represented in the sample as a whole.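 For each line, cells grew in 96-well plates with the test compound present at a single concentration for 48 hours.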 Values without a mark were called inactive. The source made the active and inactive calls. Rule for the calls: active = growth percent below 10; inactive = the rest.

As to `COc1cc(C(=O)c2cc(C(C)=O)c3c(C)cccn23)cc(OC)c1OC`, the growth is 96.5% in test [1]; 95.5% in [2]; 95.8% in test [3]; 90.8% in test [4]; 109% in [5]; 115% in test [6]. Further, the growth in test [7] was 90.7%; in test [8] it was 97.9%.

For `Cc1[nH]c(C(=O)Nc2ccc(S(=O)(=O)N3CCCCC3)cc2OCCOCCOCCOCCOCCOCCOCCOCCOCCOc2cc(S(=O)(=O)N3CCCCC3)ccc2NC(=O)c2[nH]c(C)c3c2CCCCC3=O)c2c1C(=O)CCCC2`, the growth was 10.9% in test [1]; 10.6% in test [2]; 48.6% in test [3]; 12.5% in [4]; -42.5% (active) in test [5]; 6.25% (active) in test [9]. Further, the growth was -17% (active) in test [7] and 85.3% in test [8].

Regarding `CC/C(=C(/c1ccc(Cl)cc1)c1ccc(OCCN)cc1)c1ccccc1`, the growth in [1] was 0.24% (active); in test [2], 89.8%; in test [10] it was 100%; in test [3], 119%; in test [5], 119%; in test [9] it was 96.8%. For the same compound, the growth in test [7] was 90.3%; in [8], 99.9%.

With `CN(C)S(=O)(=O)c1ccc(-c2nc(C(Cl)Cl)nc3cc(-c4ccc(F)cc4)nn23)cc1`, the growth in [1] was 8.24% (active); in [2], 7.75% (active); in test [3], 18.3%; in test [4], 21.1%; in test [5], 0.219% (active); in [9], 0.61% (active). In addition, the growth in test [6] was 8.15% (active); in [7], 20.3%; in test [8] it was 3.66% (active).

As to `O=C(CSc1nc2ccccc2c(=O)n1-c1ccccc1)N/N=C/c1ccc(Oc2ccc(Br)cc2)cc1`, the growth in test [1] is 73.4%; in test [2], 68.3%; in [3], 94%; in test [4], 81.7%; in test [5] it was 84.5%; in [6] it was 117%. Also, the growth in test [7] is 60.8%; in [8], 55.2%.

With `CCc1cc2c(cc1Cl)nc1c(=O)[nH]c(=O)nc-1n2CCOCC(C)C`, the growth in test [1] was 22.7%; in [2] it was 66.6%; in [3], 120%; in test [4], 44.1%; in test [5], 111%; in [9], 58.6%. Moreover, the growth in test [7] was 98.2%; in test [8] it was 74.1%.

Turning to `COc1cc(OC)cc(-c2cc(-c3c[nH]c4ccccc34)nc(-c3c[nH]c4ccccc34)c2C#N)c1`, the growth in [1] was 81.3%; in [2] it was 99%; in test [3] it was 109%; in [4] it was 102%; in test [5], 99.9%; in test [9], 93.7%. Also, the growth in test [7] was 102%; in test [8], 97.1%.

Take `Cc1ccc2c(n1)C(=O)C(Cl)=C(Nc1ccc(C(F)(F)F)cc1)C2=O`: the growth in [1] is 10.5%; in test [2], -8.81% (active); in test [3] it was 110%; in test [4], -96.4% (active); in test [5], 82.2%; in test [9], -58.2% (active). The values for the growth in test [6], in [7] and in test [8] were -48.6% (active), 94.1% and 87.6%, respectively.

For the compound `Fc1ccc2nc(-c3cnn4cccnc34)sc2c1`, the growth in test [1] was 78%; in test [2], 87.6%; in test [3], 101%; in test [4], 63.5%; in test [5], 81%; in test [9], 49.2%. The growth in test [6] was 84.2%; in test [7], 90.1%; in test [8], 96.6%.

For the compound `NC(=S)n1c(=O)n(-c2cccc(C(F)(F)F)c2)c(=O)c2cc(-c3ccc(F)cc3F)ccc21`, the growth in [1] was 5.69% (active); in test [2] it was -20.8% (active); in test [3] it was 9.62% (active); in test [4], 29.9%; in test [5] it was -2.63% (active); in test [9] it was 21.2%. For the same compound, the growth in test [7] is -2.09% (active); in test [8], 4.95% (active).

Regarding `NC(=O)c1ncn2c(=O)n(CCF)nnc12`, the growth in test [1] is 35.3%; in test [2], 44%; in test [3] it was 85.1%; in test [4], 58%; in test [5], 17.3%; in test [9], 70.3%. Moreover, the growth in test [7] is 103%; in test [8], 50.6%.

`O=S(=O)(NCCCNc1nccc(-c2[nH]c(-c3ccccc3)nc2-c2ccc(F)c(O)c2)n1)c1cccc(F)c1`: the growth in [1] is 36.7%; in [2], 45%; in test [3], 147%; in [4] it was 108%; in test [5], 113%; in [9], 105%. The growth in test [6] is 123%; in [7], 101%; in [8], 103%.

Turning to `COc1ccc(NC2=C(Br)C(=O)C(C)=C(C)C2=O)cc1OC`, the growth in test [1] was 71.2%; in [2], 70.8%; in [3] it was 121%; in [4], 14.1%; in test [5] it was 83.8%; in [9], 86%. Besides, the results for the growth in [6], in test [7] and in test [8] were 107%, 97.6% and 97.3%, respectively.

Consider `Brc1cccc(-c2cc(-c3cnc4c(c3)OCCO4)n[nH]2)c1`, for which the growth in [1] is 13.4%; in test [2], 26.2%; in test [3], 72.3%; in [4], 82.5%; in test [5], 77.1%; in [9], 45%. Also, the results for the growth in test [7] and in [8] were 76.1% and 10.9%, respectively.

Regarding `CCS(=O)(=O)Nc1ccc(C(=O)CC2(O)C(=O)Nc3ccccc32)cc1` (stereo unspecified), the growth in test [1] is 99.2%; in [2], 101%; in test [3], 102%; in test [4], 108%; in [5], 105%; in test [9], 90%. The growth in test [7] was 104%; in [8] it was 96.7%.

For `O=S(=O)(Oc1ccc(-c2cn3ccsc3n2)cc1)c1cccc(C(F)(F)F)c1`, the growth in test [1] is 95.2%; in [2], 97.5%; in test [3] it was 107%; in test [4] it was 96.5%; in test [5], 108%; in test [9], 107%. Moreover, the growth in [7] was 102%; in test [8] it was 108%.

In the case of `C#Cc1cc(OC)c(C(=O)Nc2ccc(F)cc2C(=O)Nc2cccc(S(=O)(=O)C(F)(F)F)c2)cn1`, the growth in [1] is -42.7% (active); in test [2] it was -44.1% (active); in [3], -33.2% (active); in test [4], 27.8%; in [5], -70.5% (active); in [6], -30.2% (active). For the same compound, the growth in test [7] was -19.7% (active); in [8], -29.1% (active).

The values are drawn from PubChem BioAssay (NCI).
